The list is not random: actives were taken first. Their share in the collection is about 3.1%.
uPA surface inh: blocks generation of uPA at the cell surface. actives 0.31% (n = 330,000). Potency, µM (highest dose often 38.3 µM), for inactives: at the highest dose activity change, negative = inhibition, actives largely listed as inhibitors. AID 540303. cell surface uPA generation assay, qHTS; active means well fitted inhibition curve with a large enough effect; inconclusive means small, poorly fitted or top-dose-only effect; inactive means no such curve, though single readings can be large or run the other way; tested in mouse RAW 264.7 cells; further: potency means the concentration at half of the fitted maximal effect; on the % scale 0 is the no-effect control and ±100 the full control effect; nearly all actives have a fitted effect of over 55% in size
VDR inhibitor: inhibitors of human vitamin D receptor; P11473; VDR-SRC2-3 peptide fluorescence polarization, 2 h; Potency, µM, for inactives: max response, negative = inhibition, most hits filed as inhibitors; actives 0.93% (n = 400,000); further: potency means the concentration at half of the fitted maximal effect; on the % scale 0 is the no-effect control and ±100 the full control effect
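VDR–SRC2-3 interaction, FP format. Cmpds 23 nl via pintool, brief spin, 2 h ambient incubation.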
TSG101-PTAP inh: blocks PTAP/TSG101 interaction to inhibit HIV-1 budding. Q99816. Potency, µM (doses to about 115 µM), without a hit: top-dose activity change, negative = inhibition, hits mostly inhibitors. Fluorescence polarization, FITC-PTAP peptide / Tsg101 binding. AID 493005. 340,000 tested, under 10 active; active means well fitted inhibition curve with a large enough effect in the main read-out, with a control signal flat, not every such curve was filed as active; inconclusive means small, poorly fitted or top-dose-only effect, or effect the other way, or a change in a side signal; inactive means no such curve, though single readings can be large or run the other way; further: potency means the concentration at half of the fitted maximal effect; % of control where 0% means no effect
Target sequence (Q99816 whole entry, looked up): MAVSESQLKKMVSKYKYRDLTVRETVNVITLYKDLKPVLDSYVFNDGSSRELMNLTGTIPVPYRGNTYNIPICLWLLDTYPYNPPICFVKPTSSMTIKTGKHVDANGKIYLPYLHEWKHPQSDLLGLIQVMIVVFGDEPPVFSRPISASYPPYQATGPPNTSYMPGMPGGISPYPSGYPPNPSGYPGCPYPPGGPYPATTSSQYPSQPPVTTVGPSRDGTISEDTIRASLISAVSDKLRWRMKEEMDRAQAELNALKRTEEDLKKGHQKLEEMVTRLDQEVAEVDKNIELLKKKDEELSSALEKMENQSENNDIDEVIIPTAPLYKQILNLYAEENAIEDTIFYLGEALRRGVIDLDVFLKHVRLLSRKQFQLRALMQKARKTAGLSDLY
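Fluorescence anisotropy tracks displacement of a FITC-tagged PTAP peptide (50 nM) from the Tsg101 binding domain (10 uM), following a 20 min room-temperature incubation at pH 7.5.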
TSHR antagonist: blocks TSH signaling through the human TSH receptor. P16473. TSHR-expressing cells, TSH-stimulated cAMP HTRF, 2 h; hits give low values. activity change, negative = inhibition, % at 11.5 µM. actives 0.2% (n = 330,000);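 active means activity change below a set negative limit, meaning inhibition stronger than a set level, cut at about -70% in these data; inconclusive means activity change between two set negative limits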; further: on the % scale 0 is the no-effect control and ±100 the full control effect
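Antagonism was scored as loss of TSH-driven cAMP in TSHR cells, stimulated with 4nM TSH (EC80) for 2 hours at 37 deg C and detected by homogeneous HTRF competition immunoassay.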
PLK1 PBD block: inhibitors of human PLK1 polo-box domain binding. actives 2.8% (n = 360,000). Potency, µM, without a hit: max response, negative = inhibition, hits mostly inhibitors. Plk1 PBD binding of FITC phosphopeptide, fluorescence polarization; further: potency means the concentration at half of the fitted maximal effect; series mostly up to about 57 µM; on the % scale 0 is the no-effect control and ±100 the full control effect; nearly all actives have a fitted effect of over 65% in size
* = called active by the depositor; ? = inconclusive; · = no result given. Unless noted, the call rests on the fitted dose curve; in most records, active means well fitted curve in the direction sought with a large enough effect; inconclusive means small, poorly fitted or top-dose-only effect, or another doubt; inactive means no such curve, though single readings can be large; an effect the other way counts as inactive or inconclusive.

SMILES | uPA surface inh | VDR inhibitor | TSG101-PTAP inh | TSHR antagonist | PLK1 PBD block
CCCCOC(=O)c1cccc(NC(=O)c2cc3ccccc3o2)c1 | · | 0.6% | · | · | ·
COCCNC(=O)/C(C#N)=C/c1cccc(/C=C(\C#N)C(=O)NCCOC)c1 | -17.5% | 35.5µM* | 1.9% | -10.9 | ?
Oc1ccc(Br)cc1C1C=C(c2ccc3c(c2)OCO3)NC(c2ccc(F)c(Br)c2)N1 (centres undefined) | · | 50.1µM* | · | · | ·
CCOc1cccc(/C=N/NC(=O)c2cccnc2)c1O | 10µM* | 2.1% | -1.4% | 0.1 | -3.9%
C=CCN1C(=O)/C(=C/c2ccc(OC(C)=O)c(OCC)c2[N+](=O)[O-])SC1=S | -15.5% | -9.0% | -1.1% | -92.4* | -18.6%
O=C1CN(C(=O)COc2ccc(Cl)cc2)C(c2ccc(F)cc2)c2cc(Br)ccc2N1 (centres undefined) | · | 9.7% | · | · | ·
COc1ccc(-c2[nH]ncc2CN(CC2CCC(=O)N2)C(C)C)cc1F (centres undefined) | 1.9% | ? | 0.7% | 0.2 | 26.7µM*
CCCCC[C@H](O)/C=C/[C@@H]1[C@@H](C/C=C\CCCC(=O)OC)[C@@H](O)C[C@H]1O | -3.6% | -14.4% | -0.7% | 19.1 | -15.3%
Cc1nnc(N2CCc3ccccc3C2)[nH]c1=O | -0.4% | -16.9% | -0.6% | 10.9 | 29.9µM*
CC(=O)Nc1ccc(NC(=O)c2ccccc2Br)cc1 | · | · | · | · | -6.2%
COc1cccc(Cn2c(=O)cnc3cnc(Nc4cccc(OC)c4)nc32)c1 | · | -2.4% | · | · | ·
Cc1ccc2oc(=O)n(Cc3ccccc3OC(C)C)c2c1 | -1.9% | 15.3% | -6.7% | -31.5 | -0.7%
COc1ccccc1-c1cc2nc(C)c(CCC(=O)Nc3ccc(Br)c(C)c3)c(C)n2n1 | · | 0.7% | · | · | ·
COc1cc(N=Nc2ccc3ccccc3c2)ccc1O | 3.16µM* | 0.0% | -4.6% | 9.3 | 4.1%
O=[N+]([O-])c1ccccc1COc1ccc(Cl)c2cccnc12 | -4.3% | -19.8% | 2.6% | -2.9 | 23.8µM*
O=C(NCCCN1CCCC1=O)c1ccc2c(=O)n(Cc3ccco3)c(=S)[nH]c2c1 | 0.2% | -4.5% | -3.5% | -0.5 | 4.74µM*
O=C(O)c1ccc(/C=C2\SC(=S)N(Nc3ccccc3)C2=O)cc1 | 4.8% | ? | -4.3% | -11.6 | 21.2µM*
CCCCc1nn2c(=O)cc(COC(=O)c3ccccc3NC(=O)C3CCCCC3)nc2s1 | · | 4.8% | · | · | ·
COc1ccc(CCNC(=O)c2nc3ncccn3n2)cc1OC | 4.3% | -3.1% | 0.5% | -0.6 | 23.8µM*
CN(C)c1ccc(C(=O)C(O)c2ccccc2)cc1 (centres undefined) | -0.3% | -4.2% | -3.7% | 1.6 | -6.9%
CCN(c1ccccc1)C1SC(=O)N(c2ccccc2)C1=O (centres undefined) | · | -2.4% | · | · | ·
Clc1ccc(-c2nnnn2-c2ccc(Cl)cc2)cc1 | -3.6% | 8.5% | -1.4% | -7.2 | -6.8%
Cc1ccc(S(=O)(=O)/N=C2/NC(=O)/C(=C/c3ccccc3)S2)cc1 | 1.8% | ? | -10.6% | -22.3 | ?
COc1ccccc1-c1cncnc1Nc1ccc(F)cc1 | · | -14.5% | · | · | ·
COc1ccccc1/C=C1\SC(=S)N(NS(=O)(=O)c2ccc(C)cc2)C1=O | 5.3% | -3.2% | 0.2% | -2.7 | 26.7µM*
SMILES | uPA surface inh | VDR inhibitor | TSG101-PTAP inh | TSHR antagonist | PLK1 PBD block
CC(=O)c1ccc(N2CCN(C(=O)c3ccco3)CC2)c(F)c1 | 0.4% | 6.4% | -0.1% | 10.4 | 18.9µM*
COc1cn(CC(=O)Nc2cc(C)ccc2C)c(CN2CCCCC2)cc1=O | · | 17.5% | · | · | ·
COc1ccc(C(CNC(=O)c2ccc(OCc3csc(C)n3)cc2)N2CCCC2)cc1 (centres undefined) | · | · | · | · | 2.9%
Cc1csc(NC(=O)Cn2nc(C)c([N+](=O)[O-])c2C)n1 | -0.8% | 24.3% | -2.6% | 3.9 | -10.3%
Cc1ccc(NS(=O)(=O)c2ccc(OCC(=O)NCC3CCCO3)cc2)cc1 (centres undefined) | 3.6% | -4.9% | -1.1% | 5.7 | 29.9µM*
Cc1ccccc1-c1cncnc1N(C)Cc1ccco1 | · | 39.8µM* | · | · | ·
CC(=O)c1sc(NC(=O)C=C(C)C)nc1C | -4.9% | 16.5% | -6.3% | 5.8 | -3.0%
CCOc1ccccc1CNS(=O)(=O)c1ccc2c(c1)oc(=O)n2C | 1.5% | -6.6% | -0.9% | -5.9 | 26.7µM*
Cc1cn2c(=O)cc(COC(=O)c3cccc(NC(=O)COc4ccccc4)c3)nc2s1 | · | 7.1% | · | · | ·
O=C(/C=C/c1ccccc1Cl)Nc1cccc(O)c1 | 4.47µM* | 13.1% | -5.8% | -23.0 | -2.1%
CCOc1ccc(-n2nc(CO)c(C(=O)NCc3cccs3)n2)cc1 | · | 6.9% | · | · | ·
CCc1cccc(C)c1NC(=O)C(CC)Sc1nc2ccncc2[nH]1 (centres undefined) | · | 1.3% | · | · | ·
Cc1ccc(S(=O)(=O)n2cnc3cc([N+](=O)[O-])ccc32)cc1C | 1.8% | 1.6% | -1.4% | -11.4 | -12.0%
Cc1noc(C)c1COC(=O)CCN1c2ccccc2Sc2ccccc21 | 1.2% | ? | -1.3% | 12.1 | 21.2µM*
CC(C)Cc1ccc(C(C)/C=C2/CCC(CN3CCCCC3)C2=O)cc1 (centres undefined) | -7.9% | ? | -0.5% | · | 13.4µM*
Cc1ccc(NC(=O)c2ccc3c(c2)CCN3S(C)(=O)=O)cc1 | · | · | · | · | -0.2%
CN(C)Cc1nc2ccccc2c(=O)n1Cc1nc(-c2cc3ccccc3o2)cs1 | 0.9% | ? | -1.5% | 5.8 | 18.9µM*
Cn1cc(Cl)c(C(=O)NC(=S)Nc2sc3c(c2C#N)CCCCC3)n1 | 6.1% | ? | -5.8% | -8.3 | 11.9µM*
O=C1CC(=O)N(Cc2cccs2)C(=O)N1 | 2.6% | ? | -3.4% | 2.8 | -19.6%
Cc1cc2cc(CNC(=O)c3ccc(Br)o3)ccc2n1C | 0.7% | 79.4µM* | -9.2% | 2.5 | -17.8%
CCCCN(C)c1nc(-c2ccco2)c2c(c1C#N)CC(C)(C)OC2 | ? | 20µM* | -5.1% | 18.0 | 29.9µM*
CC(=O)N[C@@H](Cc1ccc(O)cc1)C(=O)N[C@H](C(=O)N[C@@H](C)C(=O)N[C@H](C#N)CC(=O)O)C(C)C | · | · | · | 0.8 | ·
O=C(NCc1ccccc1Cl)c1cnc(N2CCCCC2)c2ccccc12 | · | 2.6% | · | · | ·
CCC(C)NC(=O)C1(NC(=O)Nc2ccccc2)CCCCC1 (centres undefined) | -2.2% | ? | -1.1% | -8.5 | 10.6µM*
O=C(NCc1cccc(Cl)c1)c1ccc(NC(=O)N2CC3CCCN3c3ccccc32)cc1 (centres undefined) | · | 2.7% | · | · | ·
COC(=O)N1C(=O)[C@@](CC(C)C)(c2ccccc2)N1C(=O)OC | · | · | · | 82.7 | ·
COc1ccc(C2C=C(C34CC5CC(CC(C5)C3)C4)NC(=S)N2)cc1 (centres undefined) | 16.5% | ? | -4.3% | -18.4 | 11.9µM*
Cc1nc2sc(C(=O)Nc3ccccc3)c(N)c2c(C)c1[N+](=O)[O-] | -12.6% | -19.5% | -5.7% | -5.0 | 26.7µM*
COc1cc(-c2noc(C)c2-c2ccc3[nH]ccc3c2)cc(OC)c1OC | 0.562µM* | ? | -0.6% | -11.8 | -9.4%

Compound activity (PubChem BioAssay)
